Values without a mark were called inactive. Inconclusive results are not listed. Where a call stands in place of a potency, no number is given. Active and inactive are the calls of the source. Calls come from the whole dose curve; as a rule, active = well fitted curve in the direction sought with a large enough effect in the repeat runs; inconclusive = weak or mixed curves; inactive = no such curve, though single readings can be large; an effect the other way counts as inactive or inconclusive.
Columns and labels:
[1] = A CellTox Green Cytotoxicity Assay to monitor cytotoxicity in HEK293 cells - 40 hour (AID 1224871); note: nearly all actives have a fitted effect of over 45% in size; note: potency is the fitted concentration of half-maximal effect
How it was run: (§1)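 HEK293 cells premixed with CellTox Green dye were seeded at 600 cells/well and left 5 h at 37 C/5% CO2 before pin transfer of 23 nL compound in DMSO. Fluorescence from dye bound to dead-cell DNA was read during 40 h treatment.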

[2] = qHTS RealTime-Glo MT Cell Viability Assay in HEK293 cells - 16 hour (AID 1224872); note: top concentration of the series differs between compounds; nearly all actives have a fitted effect of over 50% in size
How it was run: (§2)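 Assay medium contained NanoLuc luciferase plus cell-permeant prosubstrate, added with HEK293 cells at 600 cells/well. After 5 h at 37 C/5% CO2 compounds were added; plates stayed at 37 C for 40 h with serial luminescence reads.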

[3] = qHTS RealTime-Glo MT Cell Viability Assay in HepG2 cells - 8 hour (AID 1224873); note: nearly all actives have a fitted effect of over 55% in size
How it was run: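 HepG2 cells (600/well) mixed with RealTime-Glo MT reagent, settled 5 h at 37 C/5% CO2 before compound addition. Nonlytic NanoLuc luminescence from viable-cell prosubstrate reduction read repeatedly during 40 h treatment at 37 C.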

[4] = qHTS RealTime-Glo MT Cell Viability Assay in HEK293 cells - 40 hour (AID 1224874); conditions: RealTime-Glo luminescence; max response: hits give low values; note: nearly all actives have a fitted effect of over 50% in size
How it was run: (§3)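 HEK293 cells mixed with RealTime-Glo reagents (NanoLuc plus cell-permeant prosubstrate) at 600 cells/well, preincubated 5 h at 37 C/5% CO2, then given 23 nL compound in DMSO. Nonlytic luminescence from viable cells was read at 0, 8, 16, 24, 32 and 40 h.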

[5] = A CellTox Green Cytotoxicity Assay to monitor cytotoxicity in HEK293 cells - 24 hour (AID 1224875); note: nearly all actives have a fitted effect of over 45% in size; note: potency is the fitted concentration of half-maximal effect
How it was run: as §1

[6] = A CellTox Green Cytotoxicity Assay to monitor cytotoxicity in HepG2 cells - 16 hour (AID 1224876); note: nearly all actives have a fitted effect of over 45% in size; note: potency is the fitted concentration of half-maximal effect
How it was run: (§4)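 HepG2 cells were seeded together with the CellTox Green dye at 600 cells/well, left 5 h at 37 C/5% CO2, then given compounds in DMSO. Fluorescence from dye bound to dead-cell DNA was read repeatedly over 40 h of treatment at 37 C.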

[7] = qHTS RealTime-Glo MT Cell Viability Assay in HepG2 cells - 32 hour (AID 1224877); note: nearly all actives have a fitted effect of over 55% in size
How it was run: (§5)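 qHTS, HepG2, 600 cells/well, RealTime-Glo (NanoLuc + prosubstrate) added with cells; 5 h preincubation; DMSO compound addition; 37 C; luminescence at 0/8/16/24/32/40 h.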

[8] = A CellTox Green Cytotoxicity Assay to monitor cytotoxicity in HepG2 cells - 24 hour (AID 1224878); note: nearly all actives have a fitted effect of over 45% in size; note: potency is the fitted concentration of half-maximal effect
How it was run: as §4

[9] = A CellTox Green Cytotoxicity Assay to monitor cytotoxicity in HepG2 cells - 40 hour (AID 1224879); note: nearly all actives have a fitted effect of over 40% in size; note: potency is the fitted concentration of half-maximal effect
How it was run: as §4

[10] = qHTS RealTime-Glo MT Cell Viability Assay in HEK293 cells - 0 hour (AID 1224880)
How it was run: as §3

[11] = A CellTox Green Cytotoxicity Assay to monitor cytotoxicity in HEK293 cells - 32 hour (AID 1224881); note: nearly all actives have a fitted effect of over 40% in size; note: potency is the fitted concentration of half-maximal effect
How it was run: as §1

[12] = A CellTox Green Cytotoxicity Assay to monitor cytotoxicity in HepG2 cells - 0 hour (AID 1224882); note: nearly all actives have a fitted effect of over 35% in size; note: potency is the fitted concentration of half-maximal effect
How it was run: as §4

[13] = A CellTox Green Cytotoxicity Assay to monitor cytotoxicity in HepG2 cells - 32 hour (AID 1224883); note: nearly all actives have a fitted effect of over 50% in size; note: potency is the fitted concentration of half-maximal effect
How it was run: as §4

[14] = A CellTox Green Cytotoxicity Assay to monitor cytotoxicity in HEK293 cells - 8 hour (AID 1224884); note: nearly all actives have a fitted effect of over 35% in size; note: potency is the fitted concentration of half-maximal effect
How it was run: as §1

[15] = qHTS RealTime-Glo MT Cell Viability Assay in HepG2 cells - 16 hour (AID 1224885); note: nearly all actives have a fitted effect of over 50% in size
How it was run: as §5

[16] = qHTS RealTime-Glo MT Cell Viability Assay in HEK293 cells - 24 hour (AID 1224886)
How it was run: as §2

[17] = qHTS RealTime-Glo MT Cell Viability Assay in HEK293 cells - 8 hour (AID 1224887)
How it was run: as §3

[18] = A CellTox Green Cytotoxicity Assay to monitor cytotoxicity in HEK293 cells - 16 hour (AID 1224888); note: nearly all actives have a fitted effect of over 35% in size; note: potency is the fitted concentration of half-maximal effect
How it was run: as §1

[19] = qHTS RealTime-Glo MT Cell Viability Assay in HepG2 cells - 0 hour (AID 1224889); note: nearly all actives have a fitted effect of over 50% in size
How it was run: as §5

[20] = A CellTox Green Cytotoxicity Assay to monitor cytotoxicity in HepG2 cells - 8 hour (AID 1224890); note: nearly all actives have a fitted effect of over 45% in size
How it was run: as §4

Row | SMILES | Potency [1] | Potency [2] | Potency [3] | max response [4] [%] | Potency [5] | Potency [6] | Potency [7] | Potency [8] | Potency [9] | Potency [10] | Potency [11] | Potency [12] | Potency [13] | Potency [14] | Potency [15] | Potency [16] | Potency [17] | Potency [18] | Potency [19] | Potency [20]
1 | CCCc1ccccc1 | inactive | inactive | inactive | 0.274 | inactive | inactive | inactive | inactive | inactive | inactive | inactive | inactive | inactive | inactive | inactive | inactive | inactive | inactive | inactive | inactive
2 | CN(C)CC[C@@H](c1ccc(Br)cc1)c1ccccn1 | inactive | inactive | inactive | -14.2 | inactive | inactive | inactive | inactive | inactive | inactive | inactive | inactive | inactive | inactive | inactive | – | inactive | inactive | inactive | –
3 | CC(=O)NCCCS(=O)(=O)O | 16.9 µM (active) | inactive | inactive | 14.9 | 16.9 µM (active) | 18.9 µM (active) | inactive | 18.9 µM (active) | 18.9 µM (active) | inactive | 15 µM (active) | 16.9 µM (active) | 16.9 µM (active) | 16.9 µM (active) | inactive | inactive | inactive | 18.9 µM (active) | inactive | –
4 | O=C(Cl)c1ccc([N+](=O)[O-])cc1 | inactive | inactive | inactive | 7.36 | inactive | inactive | inactive | inactive | inactive | inactive | inactive | inactive | inactive | inactive | inactive | inactive | – | inactive | inactive | inactive
5 | Cc1ncsc1CCO | inactive | inactive | inactive | 14.2 | inactive | inactive | inactive | inactive | inactive | inactive | inactive | inactive | inactive | inactive | inactive | inactive | – | inactive | inactive | inactive
6 | CCOC(=O)C1=NN(c2ccccc2)C(=O)C1 | inactive | inactive | inactive | 1.57 | inactive | inactive | inactive | inactive | inactive | inactive | inactive | inactive | inactive | inactive | inactive | inactive | inactive | inactive | inactive | inactive
7 | Nc1cnn([C@@H]2O[C@H](CO)[C@@H](O)[C@H]2O)c(=O)n1 | inactive | inactive | inactive | -6.05 | inactive | inactive | inactive | inactive | inactive | inactive | inactive | inactive | inactive | inactive | inactive | inactive | inactive | inactive | inactive | inactive
8 | CNS(=O)(=O)Cc1ccc2[nH]cc(CCN(C)C)c2c1 | inactive | inactive | inactive | 2.61 | inactive | inactive | inactive | inactive | inactive | inactive | inactive | inactive | inactive | inactive | inactive | inactive | – | inactive | inactive | inactive
9 | CC[C@H](C)[C@H](N)C(=O)O | inactive | inactive | inactive | -1.16 | inactive | inactive | inactive | inactive | inactive | inactive | inactive | inactive | inactive | inactive | inactive | inactive | inactive | inactive | inactive | –
10 | C=C(C)C(=O)OCCOc1ccccc1 | inactive | inactive | inactive | 8.99 | inactive | inactive | inactive | inactive | inactive | inactive | inactive | inactive | inactive | inactive | inactive | inactive | – | inactive | inactive | inactive
11 | N#CCCNCCC#N | inactive | inactive | inactive | 6.76 | inactive | inactive | inactive | inactive | inactive | inactive | inactive | inactive | inactive | inactive | – | inactive | – | inactive | inactive | inactive
12 | Cc1ccc(C)o1 | inactive | inactive | inactive | -14.9 | inactive | inactive | inactive | inactive | inactive | inactive | inactive | inactive | inactive | inactive | inactive | inactive | inactive | inactive | inactive | inactive
13 | C=C(C)C(=O)OCCN(C)C | inactive | inactive | inactive | 0.256 | inactive | inactive | inactive | inactive | inactive | inactive | inactive | inactive | inactive | inactive | inactive | inactive | inactive | inactive | inactive | inactive
